Results from PubChem BioAssay (Tox21).
Several values for one entry are separate records, joined by “and”; a condition that tells them apart may be missing. Identical values can stand only once. Inconclusive results are not listed. Entries that show only a call come without a potency. Activity calls are given as the source filed them. Unless noted, the call rests on the fitted dose curve; in most records, active means well fitted curve in the direction sought with a large enough effect in the repeat runs; inconclusive means weak or mixed curves; inactive means no such curve, though single readings can be large; an effect the other way counts as inactive or inconclusive.

Key:
[1] = qHTS assay to identify aromatase inhibitors - cell viability counter screen (AID 743084);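 further: cells stimulated with testosterone during compound exposure; nearly all actives have a fitted effect of over 55% in size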; further: potency means the concentration at half of the fitted maximal effect
[2] = biological target: Aryl hydrocarbon receptor (Homo sapiens) (UniProt P35869); test: qHTS assay to identify small molecule that activate the aryl hydrocarbon receptor (AhR) signaling pathway (AID 743085); further: nearly all actives have a fitted effect of over 15% in size; further: potency means the concentration at half of the fitted maximal effect;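 on activation: HG2L7.5c1 human HepG2 liver cells with stably integrated DRE-driven firefly reporter; series mostly up to about 70 µM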
Aryl hydrocarbon receptor (Homo sapiens), sequence (P35869 whole entry, looked up): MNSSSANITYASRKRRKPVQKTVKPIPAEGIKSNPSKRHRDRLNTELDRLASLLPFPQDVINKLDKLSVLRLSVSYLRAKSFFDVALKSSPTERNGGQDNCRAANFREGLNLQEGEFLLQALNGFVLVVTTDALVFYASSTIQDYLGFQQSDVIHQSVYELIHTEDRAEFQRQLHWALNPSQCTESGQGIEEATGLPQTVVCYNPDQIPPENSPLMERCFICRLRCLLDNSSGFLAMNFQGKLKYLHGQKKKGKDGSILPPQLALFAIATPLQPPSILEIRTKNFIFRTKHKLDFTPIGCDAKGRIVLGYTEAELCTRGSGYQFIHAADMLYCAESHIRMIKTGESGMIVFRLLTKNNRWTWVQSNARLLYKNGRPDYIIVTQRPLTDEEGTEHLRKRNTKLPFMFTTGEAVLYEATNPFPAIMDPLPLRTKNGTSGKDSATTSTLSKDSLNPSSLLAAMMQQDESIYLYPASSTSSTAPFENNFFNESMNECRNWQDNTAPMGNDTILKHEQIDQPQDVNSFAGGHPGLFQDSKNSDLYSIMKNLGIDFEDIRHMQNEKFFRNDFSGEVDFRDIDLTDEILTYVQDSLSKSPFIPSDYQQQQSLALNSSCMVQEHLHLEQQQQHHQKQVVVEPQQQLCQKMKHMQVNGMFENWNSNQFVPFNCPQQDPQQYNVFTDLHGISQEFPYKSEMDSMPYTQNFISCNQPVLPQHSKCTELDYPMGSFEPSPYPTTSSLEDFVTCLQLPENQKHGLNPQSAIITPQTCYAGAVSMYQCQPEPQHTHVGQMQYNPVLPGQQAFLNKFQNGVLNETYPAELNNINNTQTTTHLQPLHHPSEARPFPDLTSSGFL
Procedure, shortened: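 Luminescence (ONE-Glo) from a dioxin-responsive-element luciferase reporter in HG2L7.5c1 HepG2 cells after 24 hr compound exposure at 37C; viability measured by CellTiter-Fluor fluorescence beforehand.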

[3] = qHTS assay to identify small molecule that activate the aryl hydrocarbon receptor (AhR) signaling pathway - cell viability counter screen (AID 743086); further: nearly all actives have a fitted effect of over 45% in size; further: potency means the concentration at half of the fitted maximal effect
Procedure, shortened: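 Cytotoxicity counter screen: CellTiter-Fluor signal (30 min, 37 C) in 4000 HepG2 cells/well carrying the DRE-luciferase reporter, following 24 h compound exposure at 37 C.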

[4] = qHTS assay to identify small molecule antagonists of the peroxisome proliferator-activated receptor gamma (PPARg) signaling pathway - cell viability counter screen (AID 743194); further: nearly all actives have a fitted effect of over 55% in size; further: potency means the concentration at half of the fitted maximal effect
Procedure, shortened: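 Viability was measured as CellTiter-Glo luminescence in GeneBLAzer PPARg UAS-bla HEK293H cells. These cells had been exposed 17 h at 37 C to compounds together with rosiglitazone at 50 nM final, with the beta-lactamase readout taken in the same wells.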

[5] = qHTS assay for small molecule agonists of the antioxidant response element (ARE) signaling pathway - cell viability counter screen (AID 743203; calls by dose curve; further: nearly all actives have a fitted effect of over 55% in size; further: potency means the concentration at half of the fitted maximal effect)
Procedure, shortened: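 CellSensor ARE-bla HepG2 cells, 2,000 per well, rested 5 hrs at 37C/5% CO2, then exposed to compound in DMSO for 16 hrs; viability read as CellTiter-Glo luminescence after 30 min at room temperature, in the reporter wells.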

[6] = qHTS assay for small molecule activators of the heat shock response signaling pathway - cell viability counter screen (AID 743209); further: nearly all actives have a fitted effect of over 50% in size; further: potency means the concentration at half of the fitted maximal effect
Procedure, shortened: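 CellSensor HSE-bla HeLa cells, plated overnight at 37 C/5% CO2, were exposed to compounds in DMSO for 5 h at 37 C. Viability was then read in the same wells by CellTiter-Glo luminescence after 30 min at room temperature.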

[7] = biological target: Peroxisome proliferator-activated receptor delta (Homo sapiens) (UniProt Q03181); test: qHTS assay to identify small molecule agonists of the peroxisome proliferator-activated receptor delta (PPARd) signaling pathway (AID 743212; calls by dose curve)
Peroxisome proliferator-activated receptor delta (Homo sapiens), sequence (Q03181 whole entry, looked up): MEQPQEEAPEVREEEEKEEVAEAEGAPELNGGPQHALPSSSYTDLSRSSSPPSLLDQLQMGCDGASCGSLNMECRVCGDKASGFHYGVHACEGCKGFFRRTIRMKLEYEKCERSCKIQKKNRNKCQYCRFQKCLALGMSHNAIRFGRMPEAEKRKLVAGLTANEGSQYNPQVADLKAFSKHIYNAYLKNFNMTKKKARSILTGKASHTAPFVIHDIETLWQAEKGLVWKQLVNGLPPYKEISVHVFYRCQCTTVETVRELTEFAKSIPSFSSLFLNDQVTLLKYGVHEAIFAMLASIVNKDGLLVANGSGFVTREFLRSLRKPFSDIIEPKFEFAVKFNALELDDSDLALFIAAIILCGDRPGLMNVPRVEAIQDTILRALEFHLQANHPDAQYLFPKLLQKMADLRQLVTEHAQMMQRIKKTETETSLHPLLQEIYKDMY
Procedure, shortened: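 HEK293H UAS-bla reporter cells, human PPARd system; compounds delivered in DMSO after 5 h plating, then at 37 C. Beta-lactamase FRET read, 2 h RT substrate step.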

[8] = qHTS assay to identify small molecule antagonists of the peroxisome proliferator-activated receptor delta (PPARd) signaling pathway - cell viability counter screen (AID 743213); further: nearly all actives have a fitted effect of over 50% in size; further: potency means the concentration at half of the fitted maximal effect
Procedure, shortened: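 PPARd-bla HEK293H cells were treated with compounds plus agonist L165041 (300 nM final) for 17 h at 37 C. Viability was then read in the same wells by CellTiter-Glo luminescence after 30 min at room temperature.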

[9] = biological target: Peroxisome proliferator-activated receptor delta (Homo sapiens) (UniProt Q03181); test: qHTS assay to identify small molecule antagonists of the peroxisome proliferator-activated receptor delta (PPARd) signaling pathway (AID 743215; active means well fitted inhibition curve with a large enough effect in the signal ratio in the repeat runs, not every such curve was filed as active; the % refers to the signal ratio;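 further: cells stimulated with agonist L165041 at 300 nM final during compound exposure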; further: potency means the concentration at half of the fitted maximal effect)
Procedure, shortened: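 PPARd UAS-bla HEK293H cells were pre-incubated 5 h at 37 C, then given test compounds in DMSO plus agonist L165041 (300 nM final). After 17 h at 37 C, beta-lactamase FRET substrate was added; fluorescence read after 2 h at room temperature.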

[10] = biological target: Bile acid receptor (Homo sapiens) (UniProt Q96RI1); test: qHTS assay to identify small molecule antagonists of the farnesoid-X-receptor (FXR) signaling pathway (AID 743217; active means well fitted inhibition curve with a large enough effect in the signal ratio in the repeat runs, not every such curve was filed as active; the % refers to the signal ratio)
Bile acid receptor (Homo sapiens), sequence (Q96RI1 whole entry, looked up): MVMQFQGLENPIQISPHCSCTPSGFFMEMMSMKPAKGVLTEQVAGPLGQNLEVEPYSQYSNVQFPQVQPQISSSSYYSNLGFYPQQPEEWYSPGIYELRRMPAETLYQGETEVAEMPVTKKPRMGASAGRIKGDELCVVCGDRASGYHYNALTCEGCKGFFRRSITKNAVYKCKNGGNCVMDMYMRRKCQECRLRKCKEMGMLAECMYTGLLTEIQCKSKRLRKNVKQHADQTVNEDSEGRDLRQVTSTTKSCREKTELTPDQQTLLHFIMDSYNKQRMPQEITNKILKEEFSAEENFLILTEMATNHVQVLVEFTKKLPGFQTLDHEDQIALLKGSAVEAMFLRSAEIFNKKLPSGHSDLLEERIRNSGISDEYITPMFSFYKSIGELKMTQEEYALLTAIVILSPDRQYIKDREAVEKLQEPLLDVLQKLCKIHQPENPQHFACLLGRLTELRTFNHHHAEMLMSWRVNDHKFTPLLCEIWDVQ
Procedure, shortened: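 FXR-UAS-bla HEK 293T cells pre-incubated 5 h at 37 °C, then exposed to compounds with chenodeoxycholic acid (50 uM final) for 16 h at 37 °C. Beta-lactamase reporter read by LiveBLAzer B/G FRET substrate fluorescence after 2 h at room temperature.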

[11] = qHTS assay to identify small molecule agonists of the farnesoid-X-receptor (FXR) signaling pathway - cell viability counter screen (AID 743218); further: nearly all actives have a fitted effect of over 45% in size; further: potency means the concentration at half of the fitted maximal effect
Procedure, shortened: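 FXR-UAS-bla HEK 293T cells, plated 5 h at 37 C, were exposed to compounds for 16 h at 37 C. CellTiter-Glo was then added to the same wells as the bla readout; luminescence read after 30 min at room temperature.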

[12] = biological target: Bile acid receptor (Homo sapiens) (UniProt Q96RI1); test: qHTS assay to identify small molecule agonists of the farnesoid-X-receptor (FXR) signaling pathway (AID 743220; active means well fitted activation curve with a large enough effect in the signal ratio in the repeat runs, not every such curve was filed as active; the % refers to the signal ratio)
Procedure, shortened: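 Beta-lactamase reporter under UAS control in GeneBLAzer FXR HEK 293T cells (5000/well) measured with LiveBLAzer FRET substrate after 2 h at room temperature. Compound exposure lasted 16 h at 37C.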

[13] = qHTS assay to identify small molecule antagonists of the farnesoid-X-receptor (FXR) signaling pathway - cell viability counter screen (AID 743221; active means well fitted cell-killing curve with a large enough effect in the repeat runs, not every such curve was filed as active; further: nearly all actives have a fitted effect of over 50% in size; further: potency means the concentration at half of the fitted maximal effect)
Procedure, shortened: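 Cytotoxicity counter screen run in the FXR-bla reporter wells: HEK 293T cells exposed to compound with 50 uM (final) chenodeoxycholic acid for 16 h, 37 C, then viability measured by CellTiter-Glo luminescence after 30 min, room temperature.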

[14] = biological target: Vitamin D3 receptor (Homo sapiens) (UniProt P11473); test: qHTS assay to identify small molecule agonists of the vitamin D receptor (VDR) signaling pathway (AID 743222; calls by dose curve)
Vitamin D3 receptor (Homo sapiens), sequence (P11473 whole entry, looked up): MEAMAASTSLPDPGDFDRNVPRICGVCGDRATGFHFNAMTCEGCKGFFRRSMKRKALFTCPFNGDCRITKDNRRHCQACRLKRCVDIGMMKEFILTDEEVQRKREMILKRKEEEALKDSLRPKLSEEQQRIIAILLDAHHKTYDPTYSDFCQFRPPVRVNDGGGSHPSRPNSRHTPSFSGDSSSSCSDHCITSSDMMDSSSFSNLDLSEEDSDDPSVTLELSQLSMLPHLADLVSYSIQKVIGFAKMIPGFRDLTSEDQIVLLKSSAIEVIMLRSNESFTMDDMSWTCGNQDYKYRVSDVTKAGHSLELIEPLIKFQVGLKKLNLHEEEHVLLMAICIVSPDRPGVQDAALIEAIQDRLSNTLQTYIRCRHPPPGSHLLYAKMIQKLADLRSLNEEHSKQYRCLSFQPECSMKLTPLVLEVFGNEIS
Procedure, shortened: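 VDR-bla cells were plated 4 h at 37C/5% CO2, then exposed to compounds in DMSO for 16 h. After LiveBLAzer B/G FRET substrate addition and 2 h at room temperature, beta-lactamase reporter fluorescence was read.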

[15] = biological target: Vitamin D3 receptor (Homo sapiens) (UniProt P11473); test: qHTS assay to identify small molecule antagonists of the vitamin D receptor (VDR) signaling pathway (AID 743223; active means well fitted inhibition curve with a large enough effect in the signal ratio in the repeat runs, not every such curve was filed as active; the % refers to the signal ratio; further: potency means the concentration at half of the fitted maximal effect)
Procedure, shortened: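 Antagonist mode: compound added to VDR-bla cells alongside agonist 1alpha,25-dihydroxyvitamin D3 (3 nM final), incubation 16 h at 37C. Read-out is LiveBLAzer FRET fluorescence, 2 h at room temperature.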

[16] = qHTS assay to identify small molecule agonists of the peroxisome proliferator-activated receptor delta (PPARd) signaling pathway - cell viability counter screen (AID 743211); further: nearly all actives have a fitted effect of over 55% in size; further: potency means the concentration at half of the fitted maximal effect
Procedure, shortened: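 Viability was measured as CellTiter-Glo luminescence (30 min, room temperature) in the same wells as the beta-lactamase readout. GeneBLAzer PPARd UAS-bla HEK293H cells received compound after 5 h plating and were incubated 17 h at 37 C.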

[17] = qHTS assay for small molecule agonists of the antioxidant response element (ARE) signaling pathway (AID 743202; active means well fitted activation curve with a large enough effect in the signal ratio in the repeat runs, not every such curve was filed as active; the % refers to the signal ratio; further: potency means the concentration at half of the fitted maximal effect)
Procedure, shortened: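 An ARE-responsive beta-lactamase gene stably integrated in HepG2 cells serves as reporter. After 5 h plating and 16 h compound incubation at 37 C, fluorescence of the B/G FRET substrate was measured.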

[18] = qHTS assay for small molecule activators of the heat shock response signaling pathway (AID 743210; active means well fitted activation curve with a large enough effect in the signal ratio in the repeat runs, with a control signal flat, not every such curve was filed as active; the % refers to the signal ratio;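 further: HeLa cells with beta-lactamase reporter driven by heat shock elements; series mostly up to about 63 µM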)
Procedure, shortened: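 In HSE-bla HeLa cells, 5 h compound incubation (37 C) precedes addition of LiveBLAzer B/G substrate; after 2.5 h at room temperature, fluorescence intensity indicates reporter induction.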

Compound	Potency [1]	Potency [2]	Potency [3]	Potency [4]	Potency [5]	Potency [6]	Potency [7]	Potency [8]	Potency [9]	Potency [10]	Potency [11]	Potency [12]	Potency [13]	Potency [14]	Potency [15]	Potency [16]	Potency [17]	Potency [18]
NNc1nc(-c2ccc(N)cc2)cs1	27.3 µM (active)	12.2 µM (active)	inactive	inactive	inactive	inactive	inactive	inactive	inactive	inactive	6.92 µM (active)	inactive	inactive	inactive	inactive			
CCc1cc(Cc2cc(CC)cc(C(C)(C)C)c2O)c(O)c(C(C)(C)C)c1	61.1 µM (active)	inactive	inactive	6.92 µM (active)	21.7 µM (active)	5.49 µM (active)		6.92 µM (active)			11 µM (active)		11 µM (active)		17.4 µM (active)	7.76 µM (active)		
C=CC(=O)OCC(CO)(COC(=O)C=C)COC(=O)C=C	2.18 µM (active) and 4.86 µM (active)	inactive	13.7 µM (active) and 27.3 µM (active)	11 µM (active) and 4.36 µM (active)	61.3 µM (active) and 30.6 µM (active)	3.9 µM (active) and 2.45 µM (active)		19.6 µM (active) and 13.8 µM (active)			19.6 µM (active) and 17.4 µM (active)		34.8 µM (active) and 30.9 µM (active)					
On1ccccc1=S	0.539 µM (active)	inactive	inactive	24.3 µM (active)	inactive	0.153 µM (active)		0.685 µM (active)			0.385 µM (active)						15.2 µM (active)	
CN(C)C(=O)C1(N2CCCCC2)CCN(CC[C@@]2(c3ccc(Cl)c(Cl)c3)CN(C(=O)c3ccccc3)CCO2)CC1	50.9 µM (active)	inactive	20.3 µM (active)	16.2 µM (active)	20.3 µM (active)	51.3 µM (active)		16.2 µM (active)			16.2 µM (active)		32.4 µM (active)	inactive		11.5 µM (active)		
CC(C)(C)C(=O)OCOC(=O)[C@@H]1N2C(=O)[C@@H](NC(=O)[C@H](N)c3ccccc3)[C@H]2SC1(C)C	inactive	inactive	inactive	inactive	inactive	inactive	inactive	inactive	inactive	inactive	inactive	inactive	inactive	inactive	inactive	inactive		
CS(=O)(=O)CCNCc1ccc(-c2ccc3ncnc(Nc4ccc(OCc5cccc(F)c5)c(Cl)c4)c3c2)o1	inactive	inactive	inactive	15 µM (active)	26.6 µM (active)	26.6 µM (active)		21.1 µM (active)			10.6 µM (active)		26.6 µM (active)			9.44 µM (active)		
C[n+]1cc2c3c(ccc2c2ccc4cc5c(cc4c21)OCO5)OCO3	21.1 µM (active)	6.68 µM (active)	10.6 µM (active)	1.3 µM (active)	0.92 µM (active)			1.84 µM (active)	2.59 µM (active)		1.46 µM (active)	inactive	1.46 µM (active)			1.46 µM (active)		
Clc1ccc2cc3ccccc3cc2c1	inactive	inactive	inactive	inactive	inactive	inactive		inactive	inactive	inactive		inactive	inactive		inactive			
CCN1/C(=C/C=C/c2sc3ccccc3[n+]2CC)Sc2ccccc21	5.96 µM (active)	2.66 µM (active)	6.68 µM (active)	14.6 µM (active)	13 µM (active)							inactive				14.6 µM (active)	1.16 µM (active)	
Cc1c(C)c2c(c(C)c1OC(=O)CCC(=O)O)CC[C@@](C)(CCC[C@H](C)CCC[C@H](C)CCCC(C)C)O2	inactive	inactive	inactive	inactive	inactive	inactive	inactive	inactive	inactive		inactive	inactive	inactive			inactive		inactive
CCCC(c1cc(C(C)(C)C)c(O)cc1C)c1cc(C(C)(C)C)c(O)cc1C	49.2 µM (active)	inactive	inactive	17.6 µM (active)	17.4 µM (active)	12.5 µM (active)		19.7 µM (active)			12.5 µM (active)		19.7 µM (active)					
